# HIV Env fusion = blocks HIV Env-driven cell-cell fusion | inhibition, % at 12.3 µM | AID 651610 | 360,000 tested, 1.1% active | HeLa-JRFL Env/CEM21 cell fusion, luciferase;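 active = mean replicate inhibition score of at least 50 and every replicate individually at or above 50; inconclusive = only one of the two criteria met; inactive = mean below 50 and not all replicates reaching 50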;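 note: 0% = plate neutral controls and 100% = maraviroc near 300 nM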
# MITF act = activators of MITF-driven TRPM1 promoter activity in SK-MEL-5 cells; SK-MEL-5 TRPM1-promoter luciferase, 24 h; % of positive control, neutral wells = 0; 300,000 tested, 0.75% active; activation, % at 12.5 µM; AID 588334;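 active = mean activation of at least 80% with every replicate also reaching 80%; inconclusive = mean reaches 80% but some replicate falls short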;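 note: 0% = neutral control wells and 100% = parthenolide positive control wells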
# miR-122 sensor = blocks miR-122 activity in Huh7 sensor cells. Huh7 miR-122 Renilla luciferase sensor, 48 h; neutral wells = 0, positive control = 100. 340,000 tested, 0.3% active. AID 602342. activation (reporter increase), % at 12.5 µM;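 active = mean replicate activation score at least 90 and every replicate individually at or above 90; inconclusive = only one of the two criteria met; inactive = neither criterion met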;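 note: higher luciferase means less miR-122 activity so hits act as miR-122 inhibitors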
# Wnt bcat act = activators of Wnt/beta-catenin signaling; Wnt/beta-catenin reporter cell assay, activator, plate reader; 300,000 tested, 1.2% active; activation, % at 9.35 µM; in the data active = activation above about 30%, passing the limit was not always enough; inconclusive = no clear call, values can overlap the other calls;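 note: 0% = neutral control wells and 100% = positive control wells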
# esBAF inh = inhibitors of esBAF chromatin remodeling in mouse ES cells | Bmi1-luciferase knock-in reporter, 24 h; 100% = twice the neutral-well signal | AID 602393 | 350,000 tested, 2% active | reporter increase, % at 12.5 µM; in the data active = activation above about 40%; inconclusive = no clear call, values can overlap the other calls;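 note: 0% = median of the plate's neutral control wells and 100% = double that signal; a rise in the Bmi1 reporter signal indicates esBAF inhibition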
# * marks the source's active call; other numbers are inactive results; ? = inconclusive; · = not tested or not shown; ! = a repeat was not active; [ ] = dose if it differs, or a comment. Most compounds without a hit are left out; they make up all but 3.4% or so of the library.
SMILES,HIV Env fusion,MITF act,miR-122 sensor,Wnt bcat act,esBAF inh
CCCc1cc(C(=O)Nc2cccnc2)no1,-10,·,7,41*,15
CCOC(=O)C(c1ccccc1)C(Nc1ccccc1)c1ccccn1 (stereo unspecified),14,·,·,-1,2
O=C(c1cccc(S(=O)(=O)NCc2ccccc2)c1)N1CCN(c2cccc(C(F)(F)F)c2)CC1,61*,-13,39,-7,·
C[C@@H]1CN([C@H](C)CO)C(=O)c2cc(NC(=O)Cc3ccccc3)ccc2O[C@@H](C)CCCCO[C@@H]1CN(C)C(=O)Cc1ccccc1,-12[16.7 µM],·,6[16.7 µM],·,-5
C/C=C/c1ccc2c(c1)O[C@H](CN(C)C(=O)Nc1cc(F)ccc1F)[C@H](C)CN([C@H](C)CO)S2(=O)=O,43[16.7 µM],·,22[16.7 µM],·,3
O=C(Nc1ccc(Cl)cc1Cl)c1ccc2c(c1)OCCO2,·,50,-2,52*,-5
S=C(NCCCN1CCOCC1)N1CCN(c2nc(-c3ccc(Cl)cc3)cs2)CC1,75*,-26,·,-5,·
Cc1noc(C)c1NC(=O)N(C)C[C@@H]1Oc2ccc(NC(=O)NC3CCCCC3)cc2C(=O)N([C@H](C)CO)C[C@H]1C,·,·,2[16.7 µM],·,1
C[C@H](CO)N1C[C@H](C)[C@@H](CN(C)Cc2ccncc2)Oc2ncc(C#Cc3ccncc3)cc2C1=O,13[16.7 µM],·,2[16.7 µM],·,2
CCc1nc2oc3ccccc3c(=O)c2c(=O)n1Cc1ccccc1,-62,-16,·,0,·
O=C(Nc1ccccc1C(F)(F)F)c1cc2ccccc2o1,-62,56,3,14,52*
C[C@@H]1CCCCO[C@@H](CN(C)CC2CCCCC2)[C@H](C)CN([C@H](C)CO)C(=O)c2cc(NC(=O)Cc3ccccc3)ccc2O1,22[16.7 µM],·,-4[16.7 µM],·,9
CCOc1ccc(NC(=O)c2ccc(F)c(S(=O)(=O)N3CCCC3)c2)cc1,14,·,3,-4,5
COc1ccc(NC(=O)Nc2ccc3c(c2)C(=O)N([C@@H](C)CO)C[C@@H](C)[C@H](CN(C)C(=O)NC2CCCCC2)O3)cc1,-8[16.7 µM],·,-2[16.7 µM],·,20
O=C1c2ccccc2/C(=C\C#Cc2ccccn2)N1c1ccccc1,-23,95*,·,18,36
COc1ccc(NC(=O)N[C@@H]2CC[C@H](CCNC(=O)c3cc(Cl)cc(Cl)c3)O[C@H]2CO)cc1,16[16.7 µM],·,·,·,0
Cc1ccc(NC(=O)c2nc3nccc(C)n3n2)cc1S(=O)(=O)N1CCCCC1,·,40,10,-1,45*
C[C@H]1CN([C@@H](C)CO)S(=O)(=O)c2ccc(Br)cc2O[C@H]1CN(C)Cc1ccccc1,61*![16.7 µM],·,-7,-2,-2
Cc1cccc(C(=O)O/N=C(\N)c2ccc(Cl)cc2)c1,-89,27,·,44*,·
COCC(=O)Nc1ccc2c(c1)[C@@H]1C[C@@H](CC(=O)NCCc3ccccc3)O[C@@H](CO)[C@@H]1O2,-10[16.7 µM],·,1[16.7 µM],·,3
COc1ccc(NC(=O)C2C(c3ccc4c(c3)OCO4)=Nc3ccccc3N2C(C)=O)cc1 (stereo unspecified),-40,·,·,35*,·
CNC[C@@H]1Oc2ccc(NS(=O)(=O)c3c(C)noc3C)cc2CC(=O)N([C@@H](C)CO)C[C@H]1C,15[16.7 µM],·,-5[16.7 µM],·,-6
O=C(N[C@H]1CC[C@H](CCn2cc(C3(O)CCCC3)nn2)O[C@@H]1CO)C1CCOCC1,13[16.7 µM],·,·,·,0
COc1ccc(C(=O)c2sc(Nc3ccc(NC(C)=O)cc3)nc2C)cc1,7,·,6,-4,9
O=C(c1cc2ccccc2oc1=O)N(Cc1ccco1)C1CCS(=O)(=O)C1 (stereo unspecified),·,75,·,·,82*
Cc1ccc(-n2nc3cc(C)c(N)cc3n2)cc1,·,1,1,·,·
COc1ccc(/C=C/C(=O)c2ccc(OC)cc2OC)c(OC)c1,·,3,?,-1,23
Cc1cc(C)n(-c2nc3ccccc3s2)n1,-46,53,·,52*,·
Cc1ccc(/C=c2/sc3n(c2=O)CCCN=3)o1,-288,·,-9,·,53*
CCCSc1nsc(NC(=O)CCC)n1,-95,113*,-2,20,28

# High-throughput results deposited in PubChem by Broad Institute.
